According to ChEMBL document CHEMBL3988442, “University of Dundee, Small-Polar-MMV Screening Library” (2021):
For part of these data: Potency and affinity values are given separately.

What was measured:
Set-up in all cases: scale not given: direction of the effect not stated beside the values
[1] = molecular target: Protein translocase subunit SecA (Escherichia coli (strain K12)) (UniProt P10408); experiment: Assay to Identify E. coli SecA ATPase Inhibitors; assay type: functional; settings: 30 µM
Protein translocase subunit SecA (Escherichia coli (strain K12)), sequence (P10408 whole entry): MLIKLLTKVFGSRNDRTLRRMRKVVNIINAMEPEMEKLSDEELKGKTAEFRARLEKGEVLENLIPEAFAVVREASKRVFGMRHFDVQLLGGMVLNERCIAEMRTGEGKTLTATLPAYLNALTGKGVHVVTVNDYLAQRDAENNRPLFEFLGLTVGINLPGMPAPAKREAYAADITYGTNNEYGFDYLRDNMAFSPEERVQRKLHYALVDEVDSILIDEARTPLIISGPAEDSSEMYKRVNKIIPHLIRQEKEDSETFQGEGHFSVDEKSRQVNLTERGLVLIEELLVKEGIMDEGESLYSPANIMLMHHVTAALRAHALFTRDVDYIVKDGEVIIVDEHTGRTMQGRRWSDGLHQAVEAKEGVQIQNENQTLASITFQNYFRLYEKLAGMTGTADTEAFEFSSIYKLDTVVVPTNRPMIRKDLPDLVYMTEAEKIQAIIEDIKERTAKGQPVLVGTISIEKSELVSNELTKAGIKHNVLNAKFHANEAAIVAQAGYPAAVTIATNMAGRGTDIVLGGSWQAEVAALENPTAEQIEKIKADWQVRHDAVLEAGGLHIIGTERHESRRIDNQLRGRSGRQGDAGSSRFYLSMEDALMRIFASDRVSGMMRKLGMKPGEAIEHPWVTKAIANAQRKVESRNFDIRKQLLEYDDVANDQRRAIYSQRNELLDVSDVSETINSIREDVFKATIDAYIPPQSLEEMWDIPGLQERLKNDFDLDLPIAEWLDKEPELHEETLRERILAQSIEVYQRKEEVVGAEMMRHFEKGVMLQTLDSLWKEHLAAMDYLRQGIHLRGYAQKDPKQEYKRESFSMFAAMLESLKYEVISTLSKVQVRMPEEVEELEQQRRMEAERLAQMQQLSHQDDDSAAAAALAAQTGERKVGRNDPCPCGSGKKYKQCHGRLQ

[2] = molecular target: T1, Ubiquitin-activating enzyme e1, putative (Leishmania donovani (strain BPK282A1)) (UniProt E9BSI1); experiment: Leishmania donovani Ubiquitin Activating Enzyme (LdE1); assay type: functional; settings: 30 µM
T1 sequence (whole entry): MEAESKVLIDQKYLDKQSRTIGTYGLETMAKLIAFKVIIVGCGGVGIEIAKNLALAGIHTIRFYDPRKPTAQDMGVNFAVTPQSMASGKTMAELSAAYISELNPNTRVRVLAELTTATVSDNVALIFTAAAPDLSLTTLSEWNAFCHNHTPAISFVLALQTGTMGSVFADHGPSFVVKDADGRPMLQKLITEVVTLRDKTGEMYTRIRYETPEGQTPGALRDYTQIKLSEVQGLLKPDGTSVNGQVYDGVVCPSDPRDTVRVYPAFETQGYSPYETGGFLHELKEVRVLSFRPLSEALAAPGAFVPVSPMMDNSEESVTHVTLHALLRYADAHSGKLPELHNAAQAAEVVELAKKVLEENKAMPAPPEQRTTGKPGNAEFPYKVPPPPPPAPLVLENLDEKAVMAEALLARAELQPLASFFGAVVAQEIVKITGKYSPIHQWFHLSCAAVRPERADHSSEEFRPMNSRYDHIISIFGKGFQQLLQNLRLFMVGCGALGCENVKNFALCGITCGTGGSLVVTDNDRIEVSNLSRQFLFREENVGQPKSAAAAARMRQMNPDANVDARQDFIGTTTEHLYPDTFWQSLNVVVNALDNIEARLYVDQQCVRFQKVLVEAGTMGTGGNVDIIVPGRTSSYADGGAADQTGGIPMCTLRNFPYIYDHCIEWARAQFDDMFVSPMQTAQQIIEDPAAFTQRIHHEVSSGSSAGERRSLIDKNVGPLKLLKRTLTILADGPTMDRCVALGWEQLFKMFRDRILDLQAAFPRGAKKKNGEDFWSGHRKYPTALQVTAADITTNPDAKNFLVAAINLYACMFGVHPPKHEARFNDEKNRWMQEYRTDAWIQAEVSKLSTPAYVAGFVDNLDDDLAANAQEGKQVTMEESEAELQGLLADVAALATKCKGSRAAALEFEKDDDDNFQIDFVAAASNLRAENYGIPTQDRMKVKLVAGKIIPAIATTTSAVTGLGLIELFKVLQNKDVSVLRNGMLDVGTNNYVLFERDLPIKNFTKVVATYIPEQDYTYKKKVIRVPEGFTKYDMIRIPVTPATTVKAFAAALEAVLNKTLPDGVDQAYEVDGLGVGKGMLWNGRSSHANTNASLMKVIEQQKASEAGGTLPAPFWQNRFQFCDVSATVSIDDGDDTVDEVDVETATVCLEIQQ

[3] = molecular target: AMP-activated protein kinase, AMPK (Homo sapiens) (UniProt P54646+O43741+P54619+Q9UGJ0+Q9Y478+Q13131+Q9UGI9); experiment: AMP-dependent Kinase enzyme assay. An in vitro enzyme assay that detects ADP turnover that is directly proportional to AMPK activity. This uses naive AMPK that is activated during the assay with MK-8722; assay type: functional; settings: 30 µM
[4] = molecular target: Sialic acid-binding Ig-like lectin 9 (Homo sapiens) (UniProt Q9Y336); experiment: Hs-Siglec9 ALPHAscreen SOP 20170721; settings: 10 µM
Sialic acid-binding Ig-like lectin 9 (Homo sapiens), sequence (Q9Y336 whole entry): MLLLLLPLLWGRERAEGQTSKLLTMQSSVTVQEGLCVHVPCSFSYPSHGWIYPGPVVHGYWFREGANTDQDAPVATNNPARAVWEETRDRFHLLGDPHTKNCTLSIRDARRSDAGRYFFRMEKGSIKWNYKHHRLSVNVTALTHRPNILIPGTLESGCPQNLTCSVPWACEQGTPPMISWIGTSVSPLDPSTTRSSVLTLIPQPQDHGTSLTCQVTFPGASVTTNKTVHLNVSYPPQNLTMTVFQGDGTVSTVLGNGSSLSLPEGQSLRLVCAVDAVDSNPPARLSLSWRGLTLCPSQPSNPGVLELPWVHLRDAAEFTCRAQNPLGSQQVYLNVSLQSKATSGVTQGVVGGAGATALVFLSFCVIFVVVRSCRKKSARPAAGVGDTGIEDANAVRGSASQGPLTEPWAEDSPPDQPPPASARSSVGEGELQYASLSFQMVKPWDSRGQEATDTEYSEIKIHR

[5] = test system: Trypanosoma cruzi; experiment: Trypanosoma cruzi phosphomannomutase and mannose-1-phosphate guanylyltransferase assay; assay type: functional; settings: 10 µM
[6] = molecular target: T2, Arginase-2, mitochondrial (Homo sapiens) (UniProt P78540); experiment: in vitro enzyme assay to detect the production of urea directly proportional to the activity of Arginase II; assay type: functional; settings: 33.3 µM; note: in the data most compounds retested in dose-response had high values
T2 sequence (whole entry): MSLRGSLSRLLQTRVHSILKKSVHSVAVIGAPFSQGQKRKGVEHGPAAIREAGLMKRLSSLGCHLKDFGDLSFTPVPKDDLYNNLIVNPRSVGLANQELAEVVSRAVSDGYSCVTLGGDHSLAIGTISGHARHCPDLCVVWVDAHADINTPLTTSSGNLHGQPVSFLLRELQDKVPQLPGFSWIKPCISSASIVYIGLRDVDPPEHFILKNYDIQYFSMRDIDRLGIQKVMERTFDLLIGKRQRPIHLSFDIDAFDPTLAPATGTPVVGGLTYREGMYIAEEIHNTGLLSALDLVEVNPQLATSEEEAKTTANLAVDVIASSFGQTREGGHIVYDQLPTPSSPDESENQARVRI

[7] = molecular target: T3, Proteasome subunit beta (Trypanosoma cruzi) (UniProt O96673); experiment: Trypanosoma cruzi proteasome chymotrypsin-like activity (TcProtChymo) assay.; note: in the data most compounds retested in dose-response had high values; assay type: functional; settings: 9.37 µM
T3 sequence (whole entry): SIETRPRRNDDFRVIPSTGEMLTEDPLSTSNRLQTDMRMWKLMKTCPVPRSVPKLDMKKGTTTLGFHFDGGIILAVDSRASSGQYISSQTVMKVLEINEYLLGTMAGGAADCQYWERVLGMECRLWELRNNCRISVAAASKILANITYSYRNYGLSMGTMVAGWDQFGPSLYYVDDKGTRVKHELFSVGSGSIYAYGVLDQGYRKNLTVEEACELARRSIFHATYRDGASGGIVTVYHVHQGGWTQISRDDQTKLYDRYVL

[8] = species on record: Homo sapiens; experiment: To identify inhibition of the IFN signalling (Jak-Stat) pathway via expression of an eGFP reporter gene under the control of an IFN-stimulated response element (ISRE) containing MxA promoter.; assay type: functional; settings: 30 µM
[9] = molecular target: T4, Tyrosyl-tRNA synthetase, putative (Trypanosoma cruzi (strain CL Brener)) (UniProt Q4DSP6); experiment: Trypanosoma cruzi tyrosyl tRNA synthetase (TcYRS) _High Tyrosine SOP; assay type: functional; settings: 30 µM; note: in the data most compounds retested in dose-response had high values
T4 sequence (whole entry): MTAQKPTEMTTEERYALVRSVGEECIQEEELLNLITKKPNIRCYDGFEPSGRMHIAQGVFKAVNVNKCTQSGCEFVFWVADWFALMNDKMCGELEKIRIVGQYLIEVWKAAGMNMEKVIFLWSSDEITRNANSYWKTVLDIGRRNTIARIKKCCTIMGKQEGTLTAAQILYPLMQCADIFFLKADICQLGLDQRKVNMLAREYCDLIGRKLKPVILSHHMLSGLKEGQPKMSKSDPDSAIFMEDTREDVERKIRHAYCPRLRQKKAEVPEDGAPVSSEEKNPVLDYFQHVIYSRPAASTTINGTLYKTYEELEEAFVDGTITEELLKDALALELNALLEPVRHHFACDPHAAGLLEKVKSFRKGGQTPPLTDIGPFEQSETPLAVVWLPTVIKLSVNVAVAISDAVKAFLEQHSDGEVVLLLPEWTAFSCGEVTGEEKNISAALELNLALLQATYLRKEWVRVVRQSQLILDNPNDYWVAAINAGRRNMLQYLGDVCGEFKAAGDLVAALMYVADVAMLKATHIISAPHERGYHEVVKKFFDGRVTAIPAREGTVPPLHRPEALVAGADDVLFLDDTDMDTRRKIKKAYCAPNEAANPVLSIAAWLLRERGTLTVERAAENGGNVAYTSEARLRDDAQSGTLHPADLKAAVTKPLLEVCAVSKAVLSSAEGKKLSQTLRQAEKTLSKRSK

[10] = molecular target: T4, Tyrosyl-tRNA synthetase, putative (Trypanosoma cruzi (strain CL Brener)); experiment: Trypanosoma cruzi tyrosyl tRNA synthetase (TcYRS) SOP; assay type: functional; settings: 30 µM
[11] = molecular target: Chromo domain-containing protein 1 (Saccharomyces cerevisiae (strain ATCC 204508 / S288c) (Baker's yeast)) (UniProt P32657); experiment: ScCHD-1 Enzyme Inhibition Assay; assay type: functional; settings: 30 µM; note: in the data most compounds retested in dose-response had high values
Chromo domain-containing protein 1 (Saccharomyces cerevisiae (strain ATCC 204508 / S288c) (Baker's yeast)), sequence (P32657 whole entry, the tested form may be a part): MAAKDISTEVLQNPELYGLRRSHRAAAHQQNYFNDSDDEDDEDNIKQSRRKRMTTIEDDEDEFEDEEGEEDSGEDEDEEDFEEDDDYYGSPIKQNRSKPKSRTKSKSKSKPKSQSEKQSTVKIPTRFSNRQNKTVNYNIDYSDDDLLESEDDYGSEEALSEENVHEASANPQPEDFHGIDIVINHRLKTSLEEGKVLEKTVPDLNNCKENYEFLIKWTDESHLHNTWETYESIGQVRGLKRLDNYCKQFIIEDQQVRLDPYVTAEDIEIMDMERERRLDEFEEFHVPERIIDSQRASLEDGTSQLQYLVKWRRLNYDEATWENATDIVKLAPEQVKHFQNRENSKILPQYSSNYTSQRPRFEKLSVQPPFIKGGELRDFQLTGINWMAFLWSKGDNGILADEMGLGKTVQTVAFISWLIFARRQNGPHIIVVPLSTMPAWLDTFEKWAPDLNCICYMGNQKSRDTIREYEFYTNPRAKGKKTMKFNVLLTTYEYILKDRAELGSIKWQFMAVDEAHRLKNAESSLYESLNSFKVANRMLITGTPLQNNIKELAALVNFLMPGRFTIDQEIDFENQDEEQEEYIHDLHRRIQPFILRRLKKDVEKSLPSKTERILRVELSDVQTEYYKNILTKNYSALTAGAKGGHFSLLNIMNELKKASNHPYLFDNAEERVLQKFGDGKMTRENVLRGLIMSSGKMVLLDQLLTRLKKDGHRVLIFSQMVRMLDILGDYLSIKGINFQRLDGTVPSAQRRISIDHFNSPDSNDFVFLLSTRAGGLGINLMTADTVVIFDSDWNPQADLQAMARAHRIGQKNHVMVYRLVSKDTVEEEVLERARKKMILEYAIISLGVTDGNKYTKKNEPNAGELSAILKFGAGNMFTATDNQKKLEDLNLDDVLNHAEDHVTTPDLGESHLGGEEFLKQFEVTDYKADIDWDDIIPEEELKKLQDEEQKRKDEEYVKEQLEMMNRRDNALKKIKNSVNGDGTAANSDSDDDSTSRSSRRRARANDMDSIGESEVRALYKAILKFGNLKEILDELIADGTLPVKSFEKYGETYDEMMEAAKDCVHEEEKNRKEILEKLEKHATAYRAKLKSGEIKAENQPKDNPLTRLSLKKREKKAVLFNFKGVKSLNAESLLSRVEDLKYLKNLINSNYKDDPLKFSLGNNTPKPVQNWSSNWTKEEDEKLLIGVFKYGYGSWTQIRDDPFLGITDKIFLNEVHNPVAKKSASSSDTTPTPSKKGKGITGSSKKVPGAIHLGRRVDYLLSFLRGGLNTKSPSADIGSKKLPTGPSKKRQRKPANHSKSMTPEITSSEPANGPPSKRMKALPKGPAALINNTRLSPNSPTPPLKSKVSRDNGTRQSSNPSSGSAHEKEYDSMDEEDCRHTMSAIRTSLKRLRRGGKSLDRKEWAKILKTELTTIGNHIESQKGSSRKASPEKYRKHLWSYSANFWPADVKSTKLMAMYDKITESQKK

Row | SMILES | Percent Effect [1] [%] | Percent Effect [2] [%] | Percent Effect [3] [%] | Percent Effect [4] [%] | Percent Effect [5] [%] | Percent Effect [6] [%] | Percent Effect [7] [%] | Percent Effect [8] [%] | Percent Effect [9] [%] | Percent Effect [10] [%] | Percent Effect [11] [%]
1 | Clc1ccc(OCCN2CCN(CCn3cncn3)CC2)cc1 | -0.515 | -5.41 | -3.56 | 26.8 | 8.69 | -2.86 | 4.48 | 13.3 | 1.59 | 14.6 | -8.8
2 | CCc1nnc2n1CCN(C(=O)c1cnc3ccccc3n1)C2 | -4.63 | 4.17 | -7.62 | 28.2 | 3.79 | 17.2 | 12.5 | -6.01 | 5.26 | 12.8 | -3.35
3 | CN(C)CCNC(=O)CNC(=O)N1CCc2c([nH]c3ccc(Cl)cc23)C1 | -4.87 | -1.33 | 9.82 | 0.772 | -2.55 | -9.33 | 0.185 | -14.7 | -1.06 | -7.69 | -0.829
4 | O=C(NC1CC1)[C@@H]1CCO[C@@H]2CCN(Cc3ccsc3)C[C@H]21 | -3.17 | -8.11 | 8.56 | 0.445 | -5.38 | 3.5 | 17.5 | 3.93 | 0 | 0 | 7.56
5 | O=C(CCNC(=O)c1ccccc1)Nc1ccncc1 | 1.26 | 10.5 | 6.49 | -0.508 | -4.58 | -8.28 | 13.5 | 3.87 | 2.13 | 10.4 | -2.65
6 | CC(=O)N1CCCN(C(=O)c2cnc3n[nH]c(C)c3c2)CC1 | -1.9 | 15.8 | -3.49 | 5.52 | 3.08 | 3.96 | 2.45 | -3.15 | 9.36 | 23.5 | -9.47
7 | c1ccc(-c2noc(CN3CCOC(Cn4cccn4)C3)n2)nc1 (stereo unspecified) | -0.328 | 0 | 4.78 | 8.36 | 0.188 | -1.53 | 3.51 | 6.16 | -0.49 | -2.44 | 4.99
8 | CCn1cnnc1CNC(=O)c1cc(Cl)ccc1O | -2.03 | 8.86 | 6.87 | -0.716 | -5.44 | -7.1 | 17 | 11.3 | 5.21 | -15.2 | -14
9 | CC(=O)NCCC1CCCCN1S(=O)(=O)c1cccc(C#N)c1 (stereo unspecified) | -7.77 | 8.22 | 1.2 | 3.78 | 1.98 | -2 | 13.6 | 4.41 | 2.08 | 8.64 | 0.784
10 | COc1cc(C(=O)NC(CC(=O)O)c2cccs2)cc(Cl)c1OC (stereo unspecified) | -3 | 8.86 | 6.71 | -5.2 | -3.79 | 1.07 | 20.9 | -0.746 | 2.08 | 5.06 | -25.4
11 | Cc1noc(C)c1C(=O)N(C)Cc1nc(-c2ccccn2)no1 | -7.17 | 2.67 | -0.593 | 19 | 2.43 | 4.69 | 4.53 | -1.43 | 4.92 | 11.1 | -3.45
12 | CCNC(c1cccnc1)c1ccc(F)c(F)c1 (stereo unspecified) | -1.6 | -1.27 | 6.62 | 2.25 | -0.923 | 4.09 | 5.66 | 5.14 | 1.04 | -5.06 | -14.2
13 | COc1c(CNC(c2ccc(F)cc2)C(C)(C)C)c(C)nn1C (stereo unspecified) | -1.68 | 5.26 | -4.48 | 2.41 | -6.01 | -7.28 | 4.84 | 30.8 | 0.49 | -4.88 | -5.33
14 | OCCN1CCOC2(CCCN(c3cccc(F)c3)C2)C1 (stereo unspecified) | -3.44 | 13.3 | 5.94 | -3.82 | 0.394 | 0.233 | 8.55 | 3.49 | 10.6 | 24.4 | -6.84
15 | CCOCc1ncn2c1CN(C(=O)Nc1cccc(C)c1)CC2 | -0.857 | -173 | 3.58 | 1.03 | -2.54 | 0.417 | 9.21 | 2.31 | 12.9 | 13.4 | 1.64
16 | COc1ccccc1CN(C)c1nccc(-c2cn(C)nc2C)n1 | -1.09 | 5.33 | 2.11 | 8.22 | 4.58 | 24 | 16 | 34.9 | 6.01 | 16.1 | -5.41
17 | Cc1cccc(OCCC(=O)N(C)CCC#N)c1C | -4.33 | 2.63 | 12.1 | 7.74 | -5.16 | -5.92 | 23.1 | 9.14 | 4.25 | 10.4 | -5.59
18 | Cc1cc(C)c(CNC(=O)N2CCCC2C(N)=O)c(=O)[nH]1 (stereo unspecified) | -3.77 | 6.33 | 7.27 | 3.83 | -1.95 | 1.5 | 23.5 | 11.6 | 5.21 | 12.7 | -14.7
19 | Cn1cccc1C(=O)N[C@@H]1CN(CC2CC2)[C@@H]2COC[C@@H]21 | -2.02 | 5.33 | -1.14 | 25.9 | -7.14 | -54.7 | -2.73 | -2.91 | 1.04 | 7.5 | -7.28
20 | Cn1cc(CN2CC[C@@H]3O[C@H](C(=O)N4CCOCC4)C[C@@H]32)cn1 | 1.91 | -2.7 | 0.801 | -2.48 | -3.91 | 2.5 | -0.0845 | -20.5 | -46.5 | -3.66 | 4.62
21 | CCN(Cc1ccc2c(c1)OCCO2)C(=O)NCc1nc(C)cs1 | 0.275 | 10.4 | -0.784 | -5.04 | -0.294 | 4.84 | 14.6 | 11.4 | 4.76 | 11.8 | -19.3
